# In paper PMC7862700, “An all-to-all approach to the identification of sequence-specific readers for epigenetic DNA modifications on cytosine”:
# Assays:
# Assay in all cases: DAPPL (digital affinity profiling via proximity ligation, sequencing); 10 mM Tris-HCl pH 7.5, 50 mM NaCl, 1 mM DTT, 4% glycerol, room temperature, 30 min; GST-TFs on glutathione beads, 16-mer random dsDNA library, 0.1% formaldehyde crosslink after washing; high values mean tight binding
# FLI1 = molecular target: T1, FLI1 (Homo sapiens, UniProt Q01543 1-452); conditions: protein: recombinant; tags: N-terminal GST; dsDNA, one strand shown
# T1 sequence: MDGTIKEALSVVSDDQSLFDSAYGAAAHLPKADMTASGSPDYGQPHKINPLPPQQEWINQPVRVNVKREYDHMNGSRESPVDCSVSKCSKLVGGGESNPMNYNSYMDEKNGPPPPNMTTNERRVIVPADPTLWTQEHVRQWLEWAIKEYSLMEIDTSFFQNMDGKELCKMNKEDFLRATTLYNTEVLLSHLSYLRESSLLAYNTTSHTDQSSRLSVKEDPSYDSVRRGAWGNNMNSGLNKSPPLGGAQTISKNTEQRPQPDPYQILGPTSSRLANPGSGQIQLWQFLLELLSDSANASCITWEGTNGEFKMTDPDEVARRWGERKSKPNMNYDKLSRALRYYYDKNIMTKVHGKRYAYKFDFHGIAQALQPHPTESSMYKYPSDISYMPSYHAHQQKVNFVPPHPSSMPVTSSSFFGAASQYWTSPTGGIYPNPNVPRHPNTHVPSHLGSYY
# Method in brief: (§1)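 After expression in yeast as GST fusions, human transcription factors were bound to glutathione beads, DNA-barcoded and mixed with a tag-only sample. The pools were incubated with 200 nmole of a 16-mer random double-stranded DNA library in Tris/NaCl/DTT/glycerol buffer (30 min, room temperature), washed and crosslinked with 0.1% formaldehyde. Proximity ligation with BsaI/T4 ligase ran for 1 h at 37 °C, before PCR amplification and sequencing on an Illumina NextSeq500. Binding signal is a hexamer's read frequency for a factor divided by its frequency for the tag-only sample.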
# ELK1 = molecular target: T2, ELK1 (Homo sapiens, UniProt P19419 1-428); conditions: protein: recombinant; tags: N-terminal GST; dsDNA, one strand shown
# T2 sequence: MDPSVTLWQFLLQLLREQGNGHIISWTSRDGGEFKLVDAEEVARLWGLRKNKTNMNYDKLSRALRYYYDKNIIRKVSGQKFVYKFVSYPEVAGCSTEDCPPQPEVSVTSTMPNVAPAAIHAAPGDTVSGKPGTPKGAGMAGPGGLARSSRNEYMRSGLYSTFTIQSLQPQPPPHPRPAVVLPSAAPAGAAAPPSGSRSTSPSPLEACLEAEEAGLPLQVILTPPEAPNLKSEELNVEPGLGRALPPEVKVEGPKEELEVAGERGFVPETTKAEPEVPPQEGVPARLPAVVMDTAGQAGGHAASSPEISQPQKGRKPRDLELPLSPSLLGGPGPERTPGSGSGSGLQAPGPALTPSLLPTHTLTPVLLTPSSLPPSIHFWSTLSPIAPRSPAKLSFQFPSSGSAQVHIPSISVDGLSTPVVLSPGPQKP
# Method in brief: as §1
# GABPA = molecular target: T3, GABPA (Homo sapiens, UniProt Q06546 1-454); conditions: protein: recombinant; tags: N-terminal GST; dsDNA, one strand shown
# T3 sequence: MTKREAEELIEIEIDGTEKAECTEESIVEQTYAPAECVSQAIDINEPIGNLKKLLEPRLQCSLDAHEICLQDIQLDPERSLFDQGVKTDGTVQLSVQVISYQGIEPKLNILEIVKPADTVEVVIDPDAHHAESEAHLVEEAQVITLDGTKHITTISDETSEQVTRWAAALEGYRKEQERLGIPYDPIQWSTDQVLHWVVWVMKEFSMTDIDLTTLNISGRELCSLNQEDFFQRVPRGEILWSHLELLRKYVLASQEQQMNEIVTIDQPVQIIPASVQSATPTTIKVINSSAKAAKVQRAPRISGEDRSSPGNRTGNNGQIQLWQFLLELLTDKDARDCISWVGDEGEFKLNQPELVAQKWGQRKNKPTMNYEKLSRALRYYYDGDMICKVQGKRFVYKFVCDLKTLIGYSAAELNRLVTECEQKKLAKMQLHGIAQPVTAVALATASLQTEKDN
# Method in brief: as §1
# ERG = molecular target: T4, ERG (Homo sapiens, UniProt P11308 1-479); conditions: protein: recombinant; tags: N-terminal GST; dsDNA, one strand shown
# T4 sequence: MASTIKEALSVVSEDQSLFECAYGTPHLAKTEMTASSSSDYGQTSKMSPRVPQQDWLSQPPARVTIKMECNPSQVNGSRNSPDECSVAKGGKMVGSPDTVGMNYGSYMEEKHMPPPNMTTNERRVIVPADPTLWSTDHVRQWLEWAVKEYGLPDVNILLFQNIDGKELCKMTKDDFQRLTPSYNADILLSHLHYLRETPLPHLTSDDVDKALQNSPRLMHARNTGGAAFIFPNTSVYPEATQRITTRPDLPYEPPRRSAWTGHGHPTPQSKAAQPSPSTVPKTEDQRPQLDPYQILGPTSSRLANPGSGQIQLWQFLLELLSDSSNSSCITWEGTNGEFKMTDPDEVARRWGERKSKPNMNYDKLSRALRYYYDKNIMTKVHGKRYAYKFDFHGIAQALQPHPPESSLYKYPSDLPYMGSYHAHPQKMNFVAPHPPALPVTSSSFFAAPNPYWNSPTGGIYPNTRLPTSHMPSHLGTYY
# Method in brief: as §1
# ELF1 = ELF1 (Homo sapiens, UniProt P32519 1-619); conditions: protein: recombinant; tags: N-terminal GST; dsDNA, one strand shown
# Method in brief: as §1
# EHF = molecular target: T5, EHF (Homo sapiens, UniProt Q9NZC4 1-300); conditions: protein: recombinant; tags: N-terminal GST; dsDNA, one strand shown
# T5 sequence: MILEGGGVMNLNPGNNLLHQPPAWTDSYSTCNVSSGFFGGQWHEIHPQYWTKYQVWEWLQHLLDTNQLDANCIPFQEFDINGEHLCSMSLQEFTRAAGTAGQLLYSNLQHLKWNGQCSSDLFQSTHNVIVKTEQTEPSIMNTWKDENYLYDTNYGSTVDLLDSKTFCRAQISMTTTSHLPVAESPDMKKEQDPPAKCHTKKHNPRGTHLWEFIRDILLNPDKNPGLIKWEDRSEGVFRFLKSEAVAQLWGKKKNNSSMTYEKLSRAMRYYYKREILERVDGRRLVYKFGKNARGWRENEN
# Method in brief: as §1
# SPI1 = SPI1 (Homo sapiens, UniProt P17947 1-270); conditions: protein: recombinant; tags: N-terminal GST; dsDNA, one strand shown
# Method in brief: as §1
# SPIB = SPIB (Homo sapiens, UniProt Q01892 1-262); conditions: protein: recombinant; tags: N-terminal GST; dsDNA, one strand shown
# Method in brief: as §1
# ELK3 = molecular target: T6, ELK3 (Homo sapiens, UniProt P41970 1-407); conditions: protein: recombinant; tags: N-terminal GST; dsDNA, one strand shown
# T6 sequence: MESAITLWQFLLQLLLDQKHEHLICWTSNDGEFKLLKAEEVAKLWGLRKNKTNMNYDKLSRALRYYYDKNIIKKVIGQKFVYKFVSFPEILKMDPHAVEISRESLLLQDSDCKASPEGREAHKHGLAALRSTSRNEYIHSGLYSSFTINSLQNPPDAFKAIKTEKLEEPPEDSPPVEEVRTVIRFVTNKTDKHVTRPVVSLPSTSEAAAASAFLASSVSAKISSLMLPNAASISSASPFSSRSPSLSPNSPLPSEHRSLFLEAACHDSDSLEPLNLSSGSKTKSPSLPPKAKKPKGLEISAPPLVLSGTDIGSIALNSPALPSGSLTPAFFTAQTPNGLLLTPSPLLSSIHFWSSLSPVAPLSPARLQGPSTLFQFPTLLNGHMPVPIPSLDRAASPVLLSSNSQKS
# Method in brief: as §1
# FEV = molecular target: T7, FEV (Homo sapiens, UniProt Q99581 1-238); conditions: protein: recombinant; tags: N-terminal GST; dsDNA, one strand shown
# T7 sequence: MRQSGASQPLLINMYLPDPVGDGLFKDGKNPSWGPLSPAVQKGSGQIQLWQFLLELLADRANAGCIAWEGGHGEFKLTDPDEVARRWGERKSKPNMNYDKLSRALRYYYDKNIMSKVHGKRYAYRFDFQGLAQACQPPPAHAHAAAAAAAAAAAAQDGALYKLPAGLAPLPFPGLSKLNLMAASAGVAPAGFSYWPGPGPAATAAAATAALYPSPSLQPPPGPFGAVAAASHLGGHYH
# Method in brief: as §1
# ETV5 = ETV5 (Homo sapiens, UniProt P41161 1-510); conditions: protein: recombinant; tags: N-terminal GST; dsDNA, one strand shown
# Method in brief: as §1
# HSF1 = HSF1 (Homo sapiens, UniProt Q00613 1-529); conditions: protein: recombinant; tags: N-terminal GST; chain copies: 3; dsDNA, one strand shown
# Method in brief: as §1
# SPIC = molecular target: T8, SPIC (Homo sapiens, UniProt Q8N5J4 1-248); conditions: protein: recombinant; tags: N-terminal GST; dsDNA, one strand shown
# T8 sequence: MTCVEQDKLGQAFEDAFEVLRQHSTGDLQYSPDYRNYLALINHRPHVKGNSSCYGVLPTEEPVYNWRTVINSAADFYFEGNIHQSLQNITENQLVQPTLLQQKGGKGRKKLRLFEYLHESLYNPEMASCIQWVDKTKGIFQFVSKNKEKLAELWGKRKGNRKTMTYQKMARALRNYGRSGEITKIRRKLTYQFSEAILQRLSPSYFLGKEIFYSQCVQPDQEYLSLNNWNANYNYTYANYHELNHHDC
# Method in brief: as §1
# ELF4 = ELF4 (Homo sapiens, UniProt Q99607 1-663); conditions: protein: recombinant; tags: N-terminal GST; dsDNA, one strand shown
# Method in brief: as §1
# ELK4 = molecular target: T9, ELK4 (Homo sapiens, UniProt P28324-2 1-405); conditions: protein: recombinant; tags: N-terminal GST; dsDNA, one strand shown
# T9 sequence: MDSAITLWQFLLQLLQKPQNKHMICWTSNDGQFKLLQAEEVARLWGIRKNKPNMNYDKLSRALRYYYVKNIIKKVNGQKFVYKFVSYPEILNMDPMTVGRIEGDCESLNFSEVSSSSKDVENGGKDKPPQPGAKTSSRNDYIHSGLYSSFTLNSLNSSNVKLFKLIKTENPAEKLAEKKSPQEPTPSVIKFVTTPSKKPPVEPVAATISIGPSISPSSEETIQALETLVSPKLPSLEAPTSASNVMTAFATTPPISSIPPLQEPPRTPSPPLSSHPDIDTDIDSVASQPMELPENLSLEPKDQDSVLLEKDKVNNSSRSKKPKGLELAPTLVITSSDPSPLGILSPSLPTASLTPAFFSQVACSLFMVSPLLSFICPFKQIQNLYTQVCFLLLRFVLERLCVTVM
# Method in brief: as §1
# ETV2 = molecular target: T10, ETV2 (Homo sapiens, UniProt O00321 1-342); conditions: protein: recombinant; tags: N-terminal GST; dsDNA, one strand shown
# T10 sequence: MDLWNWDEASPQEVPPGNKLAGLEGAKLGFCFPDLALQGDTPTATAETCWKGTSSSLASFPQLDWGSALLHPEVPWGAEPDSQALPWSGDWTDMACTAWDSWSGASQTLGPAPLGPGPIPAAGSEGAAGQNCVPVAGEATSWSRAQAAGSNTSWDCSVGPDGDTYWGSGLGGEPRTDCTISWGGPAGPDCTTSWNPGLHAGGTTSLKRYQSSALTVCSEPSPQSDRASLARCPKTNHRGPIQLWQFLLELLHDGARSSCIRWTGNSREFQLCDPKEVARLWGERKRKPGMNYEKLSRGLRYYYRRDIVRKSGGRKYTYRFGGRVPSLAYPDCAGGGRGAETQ
# Method in brief: as §1
# ELF3 = molecular target: T11, ELF3 (Homo sapiens, UniProt P78545 1-371); conditions: protein: recombinant; tags: N-terminal GST; dsDNA, one strand shown
# T11 sequence: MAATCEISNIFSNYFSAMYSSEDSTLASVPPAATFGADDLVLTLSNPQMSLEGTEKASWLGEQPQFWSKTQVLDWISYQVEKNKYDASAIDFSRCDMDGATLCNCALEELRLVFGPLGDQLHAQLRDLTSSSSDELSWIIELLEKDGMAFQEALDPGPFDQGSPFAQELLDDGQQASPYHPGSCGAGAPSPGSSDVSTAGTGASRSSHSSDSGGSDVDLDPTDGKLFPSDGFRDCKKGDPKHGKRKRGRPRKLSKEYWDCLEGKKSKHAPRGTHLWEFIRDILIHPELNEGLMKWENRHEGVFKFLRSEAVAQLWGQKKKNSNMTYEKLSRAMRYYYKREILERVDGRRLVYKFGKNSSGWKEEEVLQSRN
# Method in brief: as §1
# CRX = CRX (Homo sapiens, UniProt O43186 1-299); conditions: protein: recombinant; tags: N-terminal GST; dsDNA, one strand shown
# Method in brief: as §1
# ETV1 = ETV1 (Homo sapiens, UniProt P50549 1-477); conditions: protein: recombinant; tags: N-terminal GST; dsDNA, one strand shown
# Method in brief: as §1
# Sequence of HSF1 (Q00613 whole entry): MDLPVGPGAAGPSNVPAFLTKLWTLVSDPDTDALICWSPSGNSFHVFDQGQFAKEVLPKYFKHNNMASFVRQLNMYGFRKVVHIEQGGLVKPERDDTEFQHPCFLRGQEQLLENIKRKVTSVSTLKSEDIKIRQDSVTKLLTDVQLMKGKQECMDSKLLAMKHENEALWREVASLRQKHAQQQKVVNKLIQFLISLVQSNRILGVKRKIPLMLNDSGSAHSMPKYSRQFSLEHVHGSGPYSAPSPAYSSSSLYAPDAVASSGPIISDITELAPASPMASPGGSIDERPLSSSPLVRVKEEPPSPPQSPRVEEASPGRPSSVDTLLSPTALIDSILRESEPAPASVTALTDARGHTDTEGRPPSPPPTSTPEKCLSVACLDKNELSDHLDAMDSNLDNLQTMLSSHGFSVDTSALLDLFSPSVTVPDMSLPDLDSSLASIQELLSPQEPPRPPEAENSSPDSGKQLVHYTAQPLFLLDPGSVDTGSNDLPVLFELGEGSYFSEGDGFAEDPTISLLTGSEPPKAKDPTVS
# Sequence of ELF1 (P32519 whole entry): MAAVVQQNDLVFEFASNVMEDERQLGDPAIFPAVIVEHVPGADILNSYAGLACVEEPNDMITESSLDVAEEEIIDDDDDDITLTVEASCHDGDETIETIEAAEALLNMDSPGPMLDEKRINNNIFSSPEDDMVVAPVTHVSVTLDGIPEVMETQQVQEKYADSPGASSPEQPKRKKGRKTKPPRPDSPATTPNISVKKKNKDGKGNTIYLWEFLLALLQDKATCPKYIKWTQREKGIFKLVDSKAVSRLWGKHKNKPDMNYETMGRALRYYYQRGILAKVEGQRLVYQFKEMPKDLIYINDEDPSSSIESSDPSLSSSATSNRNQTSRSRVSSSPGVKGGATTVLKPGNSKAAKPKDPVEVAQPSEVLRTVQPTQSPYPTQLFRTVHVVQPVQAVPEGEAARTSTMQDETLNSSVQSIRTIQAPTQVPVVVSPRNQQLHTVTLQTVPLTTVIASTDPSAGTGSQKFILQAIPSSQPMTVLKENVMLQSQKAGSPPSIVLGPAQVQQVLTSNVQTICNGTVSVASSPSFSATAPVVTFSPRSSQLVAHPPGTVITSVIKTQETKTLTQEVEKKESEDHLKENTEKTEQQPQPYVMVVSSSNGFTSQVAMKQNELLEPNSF
# Sequence of SPIB (Q01892 whole entry): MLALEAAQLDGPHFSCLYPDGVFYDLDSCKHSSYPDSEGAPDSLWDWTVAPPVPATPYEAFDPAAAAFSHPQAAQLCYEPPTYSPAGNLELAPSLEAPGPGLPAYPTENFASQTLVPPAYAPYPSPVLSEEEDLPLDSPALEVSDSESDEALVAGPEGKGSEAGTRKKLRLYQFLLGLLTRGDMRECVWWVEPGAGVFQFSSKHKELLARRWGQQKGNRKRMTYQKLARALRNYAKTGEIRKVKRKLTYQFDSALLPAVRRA
# Sequence of ELF4 (Q99607 whole entry): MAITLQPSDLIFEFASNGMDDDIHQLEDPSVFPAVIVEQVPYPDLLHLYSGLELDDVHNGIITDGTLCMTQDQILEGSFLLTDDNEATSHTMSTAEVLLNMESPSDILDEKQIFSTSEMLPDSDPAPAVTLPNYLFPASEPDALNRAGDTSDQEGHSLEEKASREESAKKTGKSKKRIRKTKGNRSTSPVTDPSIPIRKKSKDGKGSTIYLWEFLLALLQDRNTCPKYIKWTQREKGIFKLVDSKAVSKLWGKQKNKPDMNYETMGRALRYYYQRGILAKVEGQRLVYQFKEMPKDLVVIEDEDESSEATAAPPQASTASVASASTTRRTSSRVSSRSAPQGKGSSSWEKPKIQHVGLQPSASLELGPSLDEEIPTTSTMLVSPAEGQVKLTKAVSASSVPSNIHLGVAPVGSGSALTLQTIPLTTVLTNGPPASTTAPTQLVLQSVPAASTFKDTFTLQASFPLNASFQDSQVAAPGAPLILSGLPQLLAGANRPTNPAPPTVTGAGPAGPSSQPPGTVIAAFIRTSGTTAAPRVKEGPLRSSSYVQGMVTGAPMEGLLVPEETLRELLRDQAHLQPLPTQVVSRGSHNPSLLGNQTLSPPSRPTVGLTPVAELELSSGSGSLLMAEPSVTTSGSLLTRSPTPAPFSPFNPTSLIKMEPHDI
# Sequence of ETV5 (P41161 whole entry): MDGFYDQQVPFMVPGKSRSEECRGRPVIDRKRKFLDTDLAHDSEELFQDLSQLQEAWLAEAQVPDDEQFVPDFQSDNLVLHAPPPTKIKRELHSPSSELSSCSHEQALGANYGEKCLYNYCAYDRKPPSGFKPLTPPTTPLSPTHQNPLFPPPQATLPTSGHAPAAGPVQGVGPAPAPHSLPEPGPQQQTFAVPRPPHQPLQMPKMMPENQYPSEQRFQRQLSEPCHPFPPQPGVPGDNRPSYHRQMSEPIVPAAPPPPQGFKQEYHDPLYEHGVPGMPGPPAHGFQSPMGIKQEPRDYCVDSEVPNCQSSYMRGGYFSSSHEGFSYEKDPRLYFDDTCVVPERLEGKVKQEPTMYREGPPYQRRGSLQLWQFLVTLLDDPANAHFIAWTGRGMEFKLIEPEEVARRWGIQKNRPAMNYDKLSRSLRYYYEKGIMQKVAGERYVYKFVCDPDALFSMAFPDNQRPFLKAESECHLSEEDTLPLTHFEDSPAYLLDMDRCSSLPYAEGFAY
# Sequence of ETV1 (P50549 whole entry): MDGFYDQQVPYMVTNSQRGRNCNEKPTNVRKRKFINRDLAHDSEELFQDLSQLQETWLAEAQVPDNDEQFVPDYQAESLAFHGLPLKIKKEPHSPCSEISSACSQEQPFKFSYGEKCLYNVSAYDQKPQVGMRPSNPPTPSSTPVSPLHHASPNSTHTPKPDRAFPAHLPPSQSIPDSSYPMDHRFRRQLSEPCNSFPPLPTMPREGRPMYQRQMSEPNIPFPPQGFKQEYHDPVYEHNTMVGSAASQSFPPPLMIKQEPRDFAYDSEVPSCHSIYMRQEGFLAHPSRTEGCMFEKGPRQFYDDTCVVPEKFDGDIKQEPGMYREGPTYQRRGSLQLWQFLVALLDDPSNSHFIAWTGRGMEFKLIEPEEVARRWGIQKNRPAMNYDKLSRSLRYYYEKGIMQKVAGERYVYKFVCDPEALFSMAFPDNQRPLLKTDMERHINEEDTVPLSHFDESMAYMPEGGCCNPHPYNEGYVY
# Sequence of CRX (O43186 whole entry): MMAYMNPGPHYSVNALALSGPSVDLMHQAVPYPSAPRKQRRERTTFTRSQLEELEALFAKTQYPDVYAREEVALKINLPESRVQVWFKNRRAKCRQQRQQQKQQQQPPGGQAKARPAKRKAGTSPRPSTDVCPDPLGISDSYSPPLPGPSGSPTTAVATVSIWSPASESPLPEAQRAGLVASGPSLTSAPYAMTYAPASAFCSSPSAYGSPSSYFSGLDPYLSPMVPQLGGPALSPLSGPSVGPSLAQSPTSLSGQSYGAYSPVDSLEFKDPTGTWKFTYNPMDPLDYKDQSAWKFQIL
sequence,measurement,setting,value
CCGGAT,binding signal,FLI1,"3.23 fold enrichment (6-mer frequency, TF over GST control)"
same,binding signal,ELK1,"3.45 fold enrichment (6-mer frequency, TF over GST control)"
same,binding signal,GABPA,"2.97 fold enrichment (6-mer frequency, TF over GST control)"
same,binding signal,ERG,"4.05 fold enrichment (6-mer frequency, TF over GST control)"
same,binding signal,ELF1,"2.97 fold enrichment (6-mer frequency, TF over GST control)"
same,binding signal,EHF,"3.16 fold enrichment (6-mer frequency, TF over GST control)"
same,binding signal,SPI1,"2.86 fold enrichment (6-mer frequency, TF over GST control)"
same,binding signal,SPIB,"3.26 fold enrichment (6-mer frequency, TF over GST control)"
same,binding signal,ELK3,"3.33 fold enrichment (6-mer frequency, TF over GST control)"
same,binding signal,FEV,"7.2 fold enrichment (6-mer frequency, TF over GST control)"
same,binding signal,ETV5,"3.55 fold enrichment (6-mer frequency, TF over GST control)"
same,binding signal,HSF1,"1.63 fold enrichment (6-mer frequency, TF over GST control)"
same,binding signal,SPIC,"2.66 fold enrichment (6-mer frequency, TF over GST control)"
same,binding signal,ELF4,"2.75 fold enrichment (6-mer frequency, TF over GST control)"
same,binding signal,ELK4,"2.74 fold enrichment (6-mer frequency, TF over GST control)"
same,binding signal,ETV2,"2.89 fold enrichment (6-mer frequency, TF over GST control)"
same,binding signal,ELF3,"3.19 fold enrichment (6-mer frequency, TF over GST control)"
same,binding signal,CRX,"2.03 fold enrichment (6-mer frequency, TF over GST control)"
same,binding signal,ETV1,"3.5 fold enrichment (6-mer frequency, TF over GST control)"
